# Source: PubChem BioAssay
# aSyn UTR act: Activators working through SNCA 5'UTR binding (MLPCN); alpha-synuclein 5'UTR reporter, activators screen; activity score, % (tested at 7.5 µM), hits read low; hit rate 7.1% among 300,000; in the data active = activity score below about -60%
# Numbers stand for hits; . = inactive. Only a sample is shown.
SMILES,aSyn UTR act
O=[N+]([O-])c1ccc(C2=Nc3cc(Cl)ccc3OC2)cc1,-149
Nc1ccc(-c2nc3ccc([N+](=O)[O-])cc3[nH]2)cc1,-84.1
O=C(COc1ccccc1)Nc1ccccc1N1CCN(c2ccccc2)CC1,.
COCCNC(=O)c1cc(-c2ccc(Cl)c(Cl)c2)on1,-78.0
Cc1ccc2nc(/C(C#N)=C/c3ccc(O)c(O)c3)[nH]c2c1,-222
CC1CCN(C(=S)Nc2ccc(SC(F)F)cc2)CC1,-143
COc1ccccc1-c1noc(-c2cccs2)n1,-236
O=C(CN1C(=O)c2ccccc2S1(=O)=O)c1ccccc1Cl,.
CC(/C=C/c1ccccc1F)=N\NC(=O)c1cccc(F)c1,-139
CCOc1ccc(NC(=S)NC(=O)/C=C/c2ccco2)cc1,-91
Cc1c(NS(C)(=O)=O)cccc1-c1nc2cccnc2s1,-64
CC(=O)NCCC1CCCCN1C(=O)c1cc(COc2cc(C)ccc2C)on1 (stereo not drawn),-144.1
Cc1ccc2nc(SC(C)C(=O)N3CCCCC3)[nH]c2c1 (stereo not drawn),-81
O=C(N/N=C/c1cc2c(cc1Br)OCO2)c1c[nH]c2ccccc12,-82
CC(=O)Nc1ccc(N2N=C(C)C(N=Nc3ccccc3)C2=O)cc1 (stereo not drawn),-98.5
O=C1C2C3C=CC(CC3)C2C(=O)N1/N=C/c1c[nH]c2ccccc12 (stereo not drawn),-92
CCOC(=O)N1CCN(c2ccc(C(=O)c3ccccc3)cc2F)CC1,-99
COc1cc(Cl)ccc1OCc1cc(C(=O)N(C)Cc2cccc3cnccc23)no1,-77
CC(=O)Nc1ccc2oc(-c3cc(F)c(F)cc3Cl)nc2c1,.
COc1cc2sc3ccc(C#CC4(O)CCCCC4)cc3c(=O)c2cc1OC,-136.6
COc1ccc2nc(N3CCCC3)c(C#N)cc2c1,-105.2
Cc1cccc(N/C=C/C(=O)c2ccc(Cl)cc2)c1,-157
COc1ccc(C(=O)N2CCn3c2nc2ccccc23)cc1,-108
O=C(CCN1C(=O)C2CCCCC2C1=O)Nc1nc(-c2ccccc2)cs1 (stereo not drawn),-64.6
Cc1ccc(S(=O)(=O)c2cc3ccccc3oc2=O)cc1,-111
SMILES,aSyn UTR act
O=[N+]([O-])c1ccc(/C=N/Nc2ccc3ccccc3c2)o1,-104
O=C(Nc1ccncc1)c1cc2ccccc2cc1O,-78.7
CCOC(=O)C1CCN(C(=O)c2cc(COc3ccc(F)cc3F)on2)CC1,-144.0
Nc1nc2ccc(C(=O)Nc3ccccc3)cc2s1,-129
C=CCOc1ccc(/C=C/C(C)=N\O)cc1,-109.8
COc1ccccc1Nc1nc(Cl)c(C=O)s1,-104
C=CCn1c(=N)n(CC(=O)c2cccc([N+](=O)[O-])c2)c2ccccc21,-77
COc1ccc(NC(=O)c2ccc(OC(F)F)cc2)cc1Cl,-167
CCN(CC)C(=O)c1cc(-c2ccc(Br)cc2)on1,-152.4
CCOC(=O)c1nnc2cc(-c3ccc(Br)cc3)nn2c1C,-113.8
Clc1cccc(N/N=C/c2ccncc2)c1,-117
O=C(Nc1ccccn1)c1ccc(NC(=O)c2ccco2)cc1,-141.2
Cc1ccccc1C(=O)N1CCc2cc(-c3csc(NC(=O)CN4CCCC4)n3)ccc21,-98.8
CN(C)c1ccc(N=Nc2cccc3ccoc23)cc1,-136.0
Oc1oc(-c2ccc(Br)cc2)nc1/C=N/c1ccccn1,-81
c1ccc2c(c1)NC1(CCCCCC1)n1c-2nc2ccccc21,-142
Nc1ccc2nc(-c3ccccn3)[nH]c2c1,-161
COc1cccc(OCC(=O)O/N=C(\N)c2ccncc2)c1,-90.0
Clc1ccsc1-c1csc(-c2cccnc2)n1,-85.3
Cc1ccc(-c2nn(CC(=O)NCc3cc(-c4nn(C)c(=O)c5ccccc45)ccc3C)c(=O)c3ccccc23)cc1,.
CC(=O)c1cccc(NS(=O)(=O)c2ccc3c(c2)N(C(C)=O)CCO3)c1,-70
COc1ccc(C(=O)Oc2ccc3oc(=O)sc3c2)cc1,-89
CC(C)(C)C(=O)NC(=S)Nc1sc2c(c1C#N)CCCCC2,-106
Cc1nc(SCC(=O)c2cccs2)c2oc3ccccc3c2n1,-134
COc1ccccc1/C=C/C=C(\C#N)C(=O)NC(C)c1ccccc1 (stereo not drawn),-74.0
SMILES,aSyn UTR act
Cc1ccc2nc(C3CCCCC3)[nH]c2c1,-93
N/C(=N\NC(=O)Nc1ccccc1)c1ccccn1,-168
CCOC(=O)c1cccc(S(=O)(=O)N(CCO)Cc2cc3cc(OC)c(OC)cc3[nH]c2=O)c1,-72
CC(C)=CC(=O)NCCc1ccccc1,-64
Oc1c(CN2CCN(c3ccccc3)CC2)cc(Br)c2cccnc12,.
c1ccc(CN2CCC(Nc3nc(-c4ccccc4)nc4ccccc34)CC2)cc1,.
COc1ccc2nc(N3CCCCC3)c(C#N)cc2c1,-110.1
COc1ccc(-c2cc(C(=O)N3CCCCCC3)no2)cc1,-85
Brc1cccc(-c2n[nH]c(-c3ccccc3)n2)c1,-77
COC(=O)c1ccc(Nc2nc3ccc(C)cc3n3cnnc23)cc1,-97.7
Cc1ccc(-c2cc(C(=O)N3CCN(c4ccccc4O)CC3)c3ccccc3n2)o1,-81
NC(=O)c1c(NC(=O)c2ccc(F)cc2)sc2c1CCC2,-184
CCN(CC)Cc1c(O)ccc2c(=O)c(-c3ccccc3)coc12,-64
CCCCc1nc2cc(C(=O)N(C)C3CCOCC3)ccc2o1,-165
Cn1cc(Br)c(C(=O)Nc2ncc(Br)s2)n1,-146.9
COc1ccc(OC)c2c1C(=O)C(Cl)=C(Cl)C2=O,-89
CSc1ccccc1OCc1cc(C(=O)N(C)Cc2cnccn2)no1,-97
O=C(/C=C/c1cccc2ccccc12)N1CCOCC1,-63
COc1ccc(-c2nnc(NC(=O)c3ccc(S(=O)(=O)N4COCC4(C)C)cc3)o2)cc1,.
O=C(NCCc1ccccc1)c1cnc2n(c1=O)CCS2,-80
Cc1cc2nc(/C(C#N)=C/c3ccncc3)[nH]c2cc1C,-61.7
CCC(C)Nc1nc(N)c([N+](=O)[O-])c(NC2CCCCC2)n1 (stereo not drawn),.
Cc1ccc(NC(=O)c2sc3nc(C)cc(C)c3c2N)cc1,-75.4
CCc1ccc(C(=O)/C=C/c2cnn(C)c2C)s1,-117.5
COc1cc(NC2c3ccccc3C(=O)N2c2ccc(C)cn2)cc(OC)c1OC (stereo not drawn),-77
SMILES,aSyn UTR act
Cc1ccc(C)c(N=Nc2nc3ccccc3n2C)c1,-202
CC(Oc1ccc(Cl)cc1Cl)c1nc(-c2ccc(NC(=O)c3cccnc3)cc2)no1 (stereo not drawn),.
CC(C)Sc1nc2ccc(Br)cc2[nH]1,-120.0
CN1N=C(/C=C/c2ccccc2)CCC1=O,-134
Cc1ccc(C(=O)Nc2cccnc2Cl)cc1Cl,-156.2
O=C(NCCc1ccccc1)c1ccc(NS(=O)(=O)c2ccc3[nH]c(=O)[nH]c3c2)cc1,-72.3
Cc1cccc(C(=O)NCCc2ccccc2)c1,-112
Brc1ccccc1OCCCCn1cnc2ccccc21,-138.1
NNC(=O)COc1ccccc1[N+](=O)[O-],-87.4
Cc1cc(NC(=O)c2coc(=O)c(Br)c2)ccc1C(C)C,-75
CCOC(=O)Cc1csc(NC(=O)/C=C\c2ccccc2)n1,-73.8
O=C(/C=C/c1cccs1)c1ccc(Br)cc1,-96
C/C(=N\NC(=O)c1cc(C2CC2)nc2ccccc12)c1ccc(O)cc1O,.
O=C(NCc1ccco1)c1noc2c1CCCCC2,-76.7
S=c1[nH]c(-c2ccccc2)cn1/N=C/c1ccccc1Br,-83.1
C[C@@H]1[C@@H](Sc2ccccc2)CC(=O)O[C@@H]1c1ccc(-c2ccccc2)cc1,-182.1
